# From PubChem
# DAX1 inh-1 – blocks DAX1 repression of SF-1 activated StAR promoter. HEK293T StAR-luciferase reporter, SF-1/DAX-1 repression relief. inhibition, % at 6.8 µM. 370,000 tested, 1.1% active. AID 652010;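 active = inhibition above the mean over all tested compounds plus 3 SD, cut at about 3.6% in these data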;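 note: 0% = DAX-1 cells with DMSO and 100% = cells lacking DAX-1 with DMSO; higher inhibition means more luminescence from relief of DAX-1 repression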
# Wee1 stabilizer – blocks degradation of human Wee1 kinase; P30291; HeLa Luc-Wee1K328M stability, luciferase luminescence; 100% = proteasome inhibitor MG132 effect; reporter increase, % at 5 µM; 220,000 tested, 1.2% active; AID 1321;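 active = activation above the mean of all tested compounds plus 3 SD, set per screening run, cut at about 8.8% in these data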;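 note: cells exposed to compound for 20 h before luminescence read; 0% = DMSO alone and 100% = MG132 at 30 µM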
# Target sequence (P30291 whole entry K328M): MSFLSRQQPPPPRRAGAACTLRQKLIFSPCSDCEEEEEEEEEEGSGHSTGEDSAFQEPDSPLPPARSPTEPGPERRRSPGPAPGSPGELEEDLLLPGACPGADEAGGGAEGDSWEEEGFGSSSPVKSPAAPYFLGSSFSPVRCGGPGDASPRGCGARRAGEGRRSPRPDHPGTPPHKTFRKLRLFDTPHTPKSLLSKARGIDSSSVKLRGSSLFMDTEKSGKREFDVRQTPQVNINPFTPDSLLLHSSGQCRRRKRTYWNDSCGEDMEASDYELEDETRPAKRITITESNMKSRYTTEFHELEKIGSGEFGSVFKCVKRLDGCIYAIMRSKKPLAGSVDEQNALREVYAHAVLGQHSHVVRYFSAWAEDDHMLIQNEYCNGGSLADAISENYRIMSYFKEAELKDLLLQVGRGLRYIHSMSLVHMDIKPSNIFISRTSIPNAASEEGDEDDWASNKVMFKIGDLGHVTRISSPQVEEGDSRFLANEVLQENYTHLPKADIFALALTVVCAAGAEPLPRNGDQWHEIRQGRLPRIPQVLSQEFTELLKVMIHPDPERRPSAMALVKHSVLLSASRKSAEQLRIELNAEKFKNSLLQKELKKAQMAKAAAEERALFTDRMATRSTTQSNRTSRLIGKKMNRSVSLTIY
# DAX1 inh-2 – NR0B1 (DAX1) inhibition; P51843; HEK293 Gal4-DAX1 luciferase reporter, luminescence; inhibition, % at 6.75 µM; 340,000 tested, 0.99% active; AID 504766;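 active = inhibition above the mean over all tested compounds plus 3 SD, cut at about 4.2% in these data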;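 note: 0% = DAX1-transfected cells with DMSO and 100% = empty-vector control cells with DMSO; inhibition shows as a rise in luminescence from relieved DAX1 repression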
# hcDAF12 agonist – activators of H. contortus DAF-12 nuclear receptor. HEK293 hcDAF-12 lit1-tk-luc reporter, luminescence; 0% DMSO, 100% Δ7-dafachronic acid. activation, % at 6.8 µM. 370,000 tested, 1.4% active;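 active = activation above the mean of all tested compounds plus 3 SD, cut at about 5.5% in these data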;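 note: 100% = response to 3 µM Δ7-dafachronic acid high control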
# hgDAF-12 ag – agonists of H. glycines DAF-12 nuclear receptor. 370,000 tested, 1.8% active. AID 687014. HEK293 GAL4-hgDAF12 UAS-luciferase reporter, agonist luminescence; normalized to butyrate control. activation, % at 6.8 µM;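 active = activation above a cutoff set at the mean of all screened compounds plus 3 SD, cut at about 10% in these data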;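 note: 0% = DMSO wells and 100% = sodium butyrate wells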
# ssDAF-12 act – S. stercoralis DAF-12 activation, primary screen; HEK293 ssDAF-12/GRIP1 lit1-tk-luc reporter, luminescence; % of 3 µM dafachronic acid response; activation, % at 6.8 µM; 370,000 tested, 1% active; AID 652126;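 active = activation above the mean over all tested compounds plus 3 SD, cut at about 0.9% in these data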;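 note: 0% = DMSO-only wells and 100% = 3 µM delta7-dafachronic acid wells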
# Starred values were filed as active, the others as inactive; / = not tested or not shown. An excerpt weighted towards active compounds, which were near 4.6% of everything screened.
SMILES,DAX1 inh-1,Wee1 stabilizer,DAX1 inh-2,hcDAF12 agonist,hgDAF-12 ag,ssDAF-12 act
COc1ccc(Nc2cc(C)c3c(O)cccc3n2)cc1,0,0,1,1,12*,-1
CC(=O)Cn1cnc2c(cnn2-c2ccc(F)cc2)c1=O,2,/,1,-1,4,1.0*
COc1ccc(S(=O)(=O)NCC2CCCN(Cc3cccc(C(C)=O)c3)C2)cc1 (centres undefined),-2,/,0,0,0,-2
COC(=O)[C@H]1C[C@@]2(N3CCCCC3)c3ccccc3N[C@H]2N1S(=O)(=O)c1ccc(C)cc1,-1,/,/,0,-1,-1
Cc1ccc(C2=NN(C(=O)CCCC(=O)O)C(c3ccco3)C2)cc1 (centres undefined),-1,-2,0,1,4,1.1*
Cc1cc(OCC(=O)NC(C)C)cc(C)c1Br,0,0,4.4*,-1,-2,-1
COc1ccc(-n2c(=S)[nH]c3cc(C(=O)NCc4ccco4)ccc3c2=O)cc1OC,0,-1,0,-1,-1,-1
C=CCN1C(=O)c2ccc(C(=O)N3CCN(S(=O)(=O)c4cccc([N+](=O)[O-])c4)CC3)cc2C1=O,0,/,0,0,0,-1
COc1ccc(-n2ncc3c(=O)n(CC(C)=O)cnc32)cc1,0,/,1,2,0,-1
COc1ccccc1N(C)S(=O)(=O)c1ccc(C(=O)Nc2cc(F)ccc2C)cc1,-1,/,-2,-2,-5,-1
Cn1c(Cc2nc3ccccc3n2C)nc2ccccc21,-1,/,0,-1,-1,-1
CCN(c1ccccc1)S(=O)(=O)c1ccc(C(=O)Nc2nnc(C3CC3)o2)cc1,-2,-3,-2,-1,-1,-1
COc1ccc(/C=N/NC(=O)CCn2cnc(-c3ccccc3)c2-c2ccccc2)cc1OC,-1,11*,-1,-2,1,-1
Cc1ccc2c(CN3CC(C)CC(C)C3)cc(=O)oc2c1 (centres undefined),0,/,0,0,-2,-1
CC(C)C(=O)Nc1cccc(-c2cn3ccccc3n2)c1,0,1,1,-1,0,-2
O=C(NCC1CCN(C(=O)C(=O)c2cc3ccccc3o2)CC1)c1ccc2c(c1)OCO2,1,/,/,1,0,-2
O=C(O)CN1C(=O)/C(=C/C=C/c2ccccc2)SC1=S,0,0,1,0,1,-1
O=C(CSc1n[nH]c(-c2ccccc2F)n1)Nc1cc(F)ccc1F,-2,/,0,1,-2,-1
COc1cc(/C=C2\SC(N)=NC2=O)ccc1OCC(=O)Nc1ccc(C)cc1,-1,8.9*,2,-3,0,-2
CC(C)C[C@H]1CN(CCCC[C@@H]2CNC(=O)C(=O)N2CC2CCCCC2)C(=O)C(=O)N1Cc1ccccc1,0,/,/,-2,11*,-1
COc1ccc(C2(C)NC(=O)N(CC(=O)Nc3ccc4c(c3)OCO4)C2=O)cc1OC (centres undefined),0,-3,-1,0,-1,-1
Cc1nnc(SCC(=O)NNC(=O)c2ccc(F)cc2)n1Cc1ccccc1,0,/,4.5*,2,1,1.4*
CN(C)/C=C/C(=O)c1ccc2noc(-c3ccc(F)cc3)c2c1,1,/,4.8*,0,5,-1
C/C=C/C(=O)OCC(=O)Nc1nc2ccc(C)cc2s1,1,-2,0,0,5,-1
Cc1ccc(SCC(=O)c2ccc[nH]2)cc1,0,3,1,0,11*,-1
SMILES,DAX1 inh-1,Wee1 stabilizer,DAX1 inh-2,hcDAF12 agonist,hgDAF-12 ag,ssDAF-12 act
COc1ccc(CNC(=O)C(=O)c2cn(CC(=O)N3CCOCC3)c3ccccc23)cc1,0,/,1,-1,1,0
COCCn1c(C)cc(C2=NNC(=Nc3ccccc3F)SC2)c1C,-4,-4,-7,-7,-16,-4
O=C(NCc1cccs1)c1cccc2c(-c3ccc(F)c(F)c3)coc12,0,/,/,1,-3,3.5*
COc1ccc(S[C@]2(C(=O)N3CCOCC3)CC(=O)N(C(=O)c3ccccc3)[C@@H]2c2ccc(OC)cc2)cc1,-2,/,/,2,7,-1
CSc1ccc(CN2CCN(CCC(C)C)C(CCO)C2)cc1 (centres undefined),0,10*,0,-1,-1,-1
O=C(Nc1nccs1)c1ccc(Cl)nc1,0,/,-1,5.9*,3,0
COCc1cc(OC)nc(-c2csc(C)n2)n1,1,1,6.4*,-1,1,-2
O=C(Nc1ccccc1F)Nc1cccc2ccc(O)cc12,0,-2,0,6.2*,0,0
NNC(=O)c1ccc(CSc2nc3ccccc3s2)cc1,0,-1,-1,6.1*,11*,-1
CCN(CC)C(=O)COc1coc(CN2CCN(c3ccccc3)CC2)cc1=O,0,/,0,0,2,-1
COc1ccc(NC(=O)CSCC(=O)Nc2sccc2C#N)cc1,0,/,-1,1,1,1.0*
CCCNC(=O)C1(C)CCCN(C(=O)c2c(F)ccc(C)c2F)C1 (centres undefined),0,/,/,-2,5,-1
C#CCOCCOCCOCCNc1nc(N2CCN(C(=O)[C@H](CCCCN)n3cc([C@@H](N)CC(N)=O)nn3)CC2)nc(N2CCN(C(=O)[C@H](CCCCN)n3cc([C@@H](N)CC(N)=O)nn3)CC2)n1,0,/,4.5*,0,3,-1
Cn1cnc2cc(NCc3ccc(Cl)cc3)ccc21,1,/,3,2,8,-1
O=C(CC1CCCC1)NNC(=O)c1ccc(Br)cc1,1,/,1,1,5,-2
O=C1c2ccccc2C(=O)C1c1ccncc1,4.0*,-2,0,5.6*,8,0
C#CCN1C(=O)S/C(=C/C=C/c2ccc(N(C)C)cc2)C1=O,2,-1,3,4,13*,0
O=C(O)c1cscc1-c1cccc2ccccc12,-1,/,2,0,-3,-1
CNC(=S)Nc1ccc2[nH]c(=O)[nH]c2c1,0,2,0,-1,-1,-1
COc1cc(/C=C/C(=O)O)cc(S(=O)(=O)N2CCCc3ccccc32)c1OC,1,-3,3,3,-1,0
COCCCNC(=O)C(=O)Nc1ccc2c(c1)N(S(=O)(=O)c1cccs1)CCC2,4.2*,/,0,-1,-4,0
O=C(O)C(=O)Cc1c[nH]c2ccccc12,-1,1,2,1,3,1.2*
